The supplement of paper PMC11732987, “Enantioselective OTUD7B fragment discovery through chemoproteomics screening and high-throughput optimisation” (Communications Chemistry, 2025)

Tests used:
Experiment in all cases: log2 ratio of Biotin-Ahx-Ub-VS probe labelling (fragment/DMSO); higher = less target engagement (more negative = stronger competition), active = hit call of the paper (q ≤ 0.05, log2 ratio ≤ -1)
Conditions in all cases: compound concentration: 200 uM; treatment time: 3 h
ALG13 = target: T1, ALG13 (UniProt Q9NP73)
T1 sequence (whole entry): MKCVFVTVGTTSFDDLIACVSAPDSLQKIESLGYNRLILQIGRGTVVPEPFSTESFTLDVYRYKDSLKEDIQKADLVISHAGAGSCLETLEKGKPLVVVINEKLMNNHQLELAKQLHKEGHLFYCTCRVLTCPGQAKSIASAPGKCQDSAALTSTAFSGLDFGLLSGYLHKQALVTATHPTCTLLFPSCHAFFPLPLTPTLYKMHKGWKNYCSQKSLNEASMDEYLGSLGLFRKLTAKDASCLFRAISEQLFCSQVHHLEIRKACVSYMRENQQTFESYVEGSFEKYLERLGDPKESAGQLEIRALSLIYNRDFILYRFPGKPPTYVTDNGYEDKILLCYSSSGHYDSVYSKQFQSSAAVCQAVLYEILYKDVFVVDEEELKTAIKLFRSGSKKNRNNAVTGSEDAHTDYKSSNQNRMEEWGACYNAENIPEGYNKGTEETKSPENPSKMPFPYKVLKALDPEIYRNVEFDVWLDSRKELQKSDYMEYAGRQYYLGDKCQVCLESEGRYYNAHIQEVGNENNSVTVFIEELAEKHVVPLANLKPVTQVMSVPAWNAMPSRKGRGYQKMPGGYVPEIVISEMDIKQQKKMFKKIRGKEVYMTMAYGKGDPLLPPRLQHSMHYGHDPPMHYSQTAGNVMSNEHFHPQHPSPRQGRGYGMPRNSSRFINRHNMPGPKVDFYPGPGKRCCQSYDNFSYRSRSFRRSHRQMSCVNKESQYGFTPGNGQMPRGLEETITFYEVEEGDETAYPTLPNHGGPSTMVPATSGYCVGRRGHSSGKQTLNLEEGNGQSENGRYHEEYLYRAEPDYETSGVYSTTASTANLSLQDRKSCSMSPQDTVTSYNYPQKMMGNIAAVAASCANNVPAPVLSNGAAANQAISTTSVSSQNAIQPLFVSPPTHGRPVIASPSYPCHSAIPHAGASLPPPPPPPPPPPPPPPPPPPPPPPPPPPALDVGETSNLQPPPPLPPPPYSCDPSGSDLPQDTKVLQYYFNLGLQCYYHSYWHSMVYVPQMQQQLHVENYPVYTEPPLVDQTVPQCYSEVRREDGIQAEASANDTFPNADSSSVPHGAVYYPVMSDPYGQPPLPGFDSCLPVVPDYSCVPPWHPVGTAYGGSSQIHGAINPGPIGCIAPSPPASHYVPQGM
Outline: (§1)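 Fragment (200 µM) or vehicle was incubated for 3 h with triplicate HEK293T lysate samples of 495 µg, which were then treated with Biotin-Ahx-Ub-VS at 0.5 µM final for 1 h. Labelled DUBs were enriched on NeutrAvidin, digested with LysC and trypsin, and analysed by diaPASEF LC-MS/MS. Values are average log2 fragment/vehicle ratios from an unpaired t-test on global-median-normalised Spectronaut label-free quantities, using proteins with ≥2 unique peptides.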

ATXN3 = ATXN3 (UniProt P54252)
ATXN3, sequence (P54252 whole entry): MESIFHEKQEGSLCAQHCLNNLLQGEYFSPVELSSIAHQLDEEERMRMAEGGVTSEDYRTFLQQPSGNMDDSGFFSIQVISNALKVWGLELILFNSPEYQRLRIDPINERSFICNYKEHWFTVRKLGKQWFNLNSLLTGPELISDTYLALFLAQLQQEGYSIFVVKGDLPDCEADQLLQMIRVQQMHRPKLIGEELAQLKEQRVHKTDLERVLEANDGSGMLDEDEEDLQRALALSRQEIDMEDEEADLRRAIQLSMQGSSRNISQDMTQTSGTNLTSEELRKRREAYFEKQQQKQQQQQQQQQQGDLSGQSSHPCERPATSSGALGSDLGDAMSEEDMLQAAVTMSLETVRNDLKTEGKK
Outline: as §1

BAP1 = target: T2, BAP1 (UniProt Q92560)
T2 sequence (whole entry): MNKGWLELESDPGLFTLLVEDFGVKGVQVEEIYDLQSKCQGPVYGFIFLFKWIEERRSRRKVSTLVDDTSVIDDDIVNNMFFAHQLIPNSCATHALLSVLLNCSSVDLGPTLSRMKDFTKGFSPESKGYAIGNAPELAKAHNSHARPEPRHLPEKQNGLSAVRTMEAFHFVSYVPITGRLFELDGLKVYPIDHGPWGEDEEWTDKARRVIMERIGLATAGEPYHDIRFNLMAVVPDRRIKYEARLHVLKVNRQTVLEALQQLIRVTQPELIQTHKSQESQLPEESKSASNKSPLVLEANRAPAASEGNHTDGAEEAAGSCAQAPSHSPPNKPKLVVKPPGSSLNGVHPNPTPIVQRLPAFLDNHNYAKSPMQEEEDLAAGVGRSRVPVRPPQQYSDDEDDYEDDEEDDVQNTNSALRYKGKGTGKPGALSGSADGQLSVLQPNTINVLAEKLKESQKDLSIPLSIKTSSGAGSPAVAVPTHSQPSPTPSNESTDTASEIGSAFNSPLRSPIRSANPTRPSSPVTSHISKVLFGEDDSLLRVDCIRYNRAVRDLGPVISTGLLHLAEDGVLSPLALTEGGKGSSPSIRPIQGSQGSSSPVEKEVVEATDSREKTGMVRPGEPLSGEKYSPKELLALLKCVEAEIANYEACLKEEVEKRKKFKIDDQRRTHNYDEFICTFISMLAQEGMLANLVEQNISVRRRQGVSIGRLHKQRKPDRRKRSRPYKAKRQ
Outline: as §1

EIF3F = EIF3F (UniProt O00303)
EIF3F, sequence (O00303 whole entry): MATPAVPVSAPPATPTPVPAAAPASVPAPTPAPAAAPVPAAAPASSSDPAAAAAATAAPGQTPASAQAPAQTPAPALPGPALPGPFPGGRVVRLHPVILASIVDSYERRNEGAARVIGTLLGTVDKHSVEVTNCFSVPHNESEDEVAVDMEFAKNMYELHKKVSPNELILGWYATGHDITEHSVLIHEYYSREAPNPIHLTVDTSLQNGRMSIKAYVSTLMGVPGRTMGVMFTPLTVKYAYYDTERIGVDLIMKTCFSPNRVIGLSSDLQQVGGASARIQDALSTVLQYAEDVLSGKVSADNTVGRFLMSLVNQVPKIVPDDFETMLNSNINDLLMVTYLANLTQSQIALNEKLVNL
Outline: as §1

EIF3H = EIF3H (UniProt O15372)
EIF3H, sequence (O15372 whole entry): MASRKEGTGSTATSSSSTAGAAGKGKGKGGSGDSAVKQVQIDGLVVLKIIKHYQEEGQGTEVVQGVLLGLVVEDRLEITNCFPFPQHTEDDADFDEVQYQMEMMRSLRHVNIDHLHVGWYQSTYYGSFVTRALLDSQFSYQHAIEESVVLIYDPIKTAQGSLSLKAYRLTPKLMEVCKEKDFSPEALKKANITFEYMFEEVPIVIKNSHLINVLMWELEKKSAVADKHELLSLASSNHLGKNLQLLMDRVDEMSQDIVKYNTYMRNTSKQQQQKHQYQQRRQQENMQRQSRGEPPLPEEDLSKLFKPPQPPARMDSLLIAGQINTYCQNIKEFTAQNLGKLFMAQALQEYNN
Outline: as §1

FAM105A = target: T3, FAM105A (UniProt Q9NUU6)
T3 sequence (whole entry): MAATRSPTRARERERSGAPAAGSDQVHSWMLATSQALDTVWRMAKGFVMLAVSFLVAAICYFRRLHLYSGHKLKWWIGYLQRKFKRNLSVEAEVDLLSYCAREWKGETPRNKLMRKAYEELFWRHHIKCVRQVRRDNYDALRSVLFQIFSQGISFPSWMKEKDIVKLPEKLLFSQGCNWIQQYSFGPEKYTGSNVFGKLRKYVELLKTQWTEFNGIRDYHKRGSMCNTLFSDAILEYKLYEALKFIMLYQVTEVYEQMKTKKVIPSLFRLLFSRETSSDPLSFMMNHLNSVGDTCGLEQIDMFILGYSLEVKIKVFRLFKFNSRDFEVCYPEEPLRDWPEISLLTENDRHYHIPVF
Outline: as §1

OTUB1 = OTUB1 (UniProt Q96FW1)
OTUB1, sequence (Q96FW1 whole entry): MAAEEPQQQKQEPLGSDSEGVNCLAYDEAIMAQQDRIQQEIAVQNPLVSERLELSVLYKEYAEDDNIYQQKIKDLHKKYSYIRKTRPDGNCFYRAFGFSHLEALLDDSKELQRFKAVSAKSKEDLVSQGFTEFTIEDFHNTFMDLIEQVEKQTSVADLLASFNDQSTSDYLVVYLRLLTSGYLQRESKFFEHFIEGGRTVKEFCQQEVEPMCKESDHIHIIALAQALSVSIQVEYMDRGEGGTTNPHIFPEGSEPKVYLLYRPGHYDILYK
Outline: as §1

OTUD4 = target: T4, OTUD4 (UniProt Q01804)
T4 sequence (whole entry): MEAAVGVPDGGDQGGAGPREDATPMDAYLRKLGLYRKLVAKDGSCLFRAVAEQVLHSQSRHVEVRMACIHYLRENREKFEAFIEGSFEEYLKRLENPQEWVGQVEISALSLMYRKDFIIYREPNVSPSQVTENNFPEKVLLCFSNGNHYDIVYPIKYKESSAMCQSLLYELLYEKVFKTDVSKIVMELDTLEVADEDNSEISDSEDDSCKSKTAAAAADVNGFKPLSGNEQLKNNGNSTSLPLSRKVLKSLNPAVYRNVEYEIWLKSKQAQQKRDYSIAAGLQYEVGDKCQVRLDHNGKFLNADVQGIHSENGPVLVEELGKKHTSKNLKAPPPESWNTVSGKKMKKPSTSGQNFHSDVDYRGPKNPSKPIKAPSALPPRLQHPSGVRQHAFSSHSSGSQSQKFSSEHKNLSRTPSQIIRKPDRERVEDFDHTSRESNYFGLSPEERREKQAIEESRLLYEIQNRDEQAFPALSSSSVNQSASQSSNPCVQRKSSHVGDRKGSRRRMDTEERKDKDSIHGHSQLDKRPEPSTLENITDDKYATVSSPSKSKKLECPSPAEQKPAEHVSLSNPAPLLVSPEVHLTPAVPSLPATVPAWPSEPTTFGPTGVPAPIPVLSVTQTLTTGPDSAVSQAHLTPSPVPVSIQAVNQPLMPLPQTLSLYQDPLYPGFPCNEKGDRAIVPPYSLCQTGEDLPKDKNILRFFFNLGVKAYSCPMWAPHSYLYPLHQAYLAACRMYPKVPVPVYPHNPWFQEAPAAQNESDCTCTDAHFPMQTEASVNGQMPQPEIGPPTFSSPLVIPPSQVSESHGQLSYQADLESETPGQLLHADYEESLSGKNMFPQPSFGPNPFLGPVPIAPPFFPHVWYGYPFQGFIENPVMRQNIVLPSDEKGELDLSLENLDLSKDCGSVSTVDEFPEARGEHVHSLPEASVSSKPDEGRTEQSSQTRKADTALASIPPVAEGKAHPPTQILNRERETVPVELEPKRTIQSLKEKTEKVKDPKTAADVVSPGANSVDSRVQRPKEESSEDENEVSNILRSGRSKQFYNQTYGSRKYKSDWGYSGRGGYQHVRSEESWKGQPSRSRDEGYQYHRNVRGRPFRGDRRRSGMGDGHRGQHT
Outline: as §1

OTUD5 = target: T5, OTUD5 (UniProt Q96G74)
T5 sequence (whole entry): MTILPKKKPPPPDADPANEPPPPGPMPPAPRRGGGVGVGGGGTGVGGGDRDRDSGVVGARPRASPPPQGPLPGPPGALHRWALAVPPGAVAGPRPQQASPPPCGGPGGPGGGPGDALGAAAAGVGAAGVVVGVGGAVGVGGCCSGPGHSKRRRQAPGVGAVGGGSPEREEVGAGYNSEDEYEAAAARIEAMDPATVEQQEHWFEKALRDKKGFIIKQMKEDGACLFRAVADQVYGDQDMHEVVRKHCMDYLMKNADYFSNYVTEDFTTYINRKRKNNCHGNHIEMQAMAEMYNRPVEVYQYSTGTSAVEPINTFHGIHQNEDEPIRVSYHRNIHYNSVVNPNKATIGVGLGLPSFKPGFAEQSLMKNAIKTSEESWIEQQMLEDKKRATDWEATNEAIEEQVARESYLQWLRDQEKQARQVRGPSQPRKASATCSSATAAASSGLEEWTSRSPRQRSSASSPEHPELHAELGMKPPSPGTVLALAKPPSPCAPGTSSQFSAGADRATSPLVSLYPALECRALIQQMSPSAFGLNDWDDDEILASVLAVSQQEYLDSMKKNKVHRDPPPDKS
Outline: as §1

Measured: log2 ratio of Biotin-Ahx-Ub-VS probe labelling

Cc1ccc(-c2nnc(C)[nH]2)c(NC(=O)CCl)c1
active: BAP1 -4.24
inactive: ALG13 0.0249 | ATXN3 -0.0255 | EIF3F -0.316 | EIF3H 0.0246 | FAM105A -0.276 | OTUB1 0.149 | OTUD4 -0.353 | OTUD5 -0.237
